About 83,000 compounds went through this panel and 20% of them were active in at least one assay; those are over-represented in the sample as a whole.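 Activity criterion: percent growth below 10, measured after cells in 96-well plates were exposed to a single compound concentration for 48 hours.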 Values without a mark were called inactive. Active and inactive are the calls of the source.
What was measured:
Test in all cases: NCI-60 one-dose screen, 48 h (100 = growth as untreated, 0 = no growth, -100 = all killed)
Conditions in all cases: 10 µM
[1] = test system: T-47D breast
[2] = test system: BT-549 breast
[3] = test system: MDA-MB-435 melanoma
[4] = test system: SW-620 colon
[5] = test system: MCF7 breast
[6] = test system: HCT-116 colon
[7] = test system: HCC-2998 colon
[8] = test system: KM12 colon

## CC(C)(O)CCl
[1]
  growth: 116%
[2]
  growth: 116%
[3]
  growth: 102%
[4]
  growth: 99.5%
[5]
  growth: 100%
[6]
  growth: 110%
[7]
  growth: 109%
[8]
  growth: 107%

## C=C/C(C)=C/C[C@]1(C)[C@H](C)[C@@H](OC(=O)CCC)[C@H](O)[C@@]23C(=C[C@H](OC)C[C@@H]12)[C@@H](OC(=O)CCC)O[C@H]3OC(C)=O
[1]
  growth: -40% (active)
[2]
  growth: -48.3% (active)
[3]
  growth: -70.3% (active)
[4]
  growth: -61.1% (active)
[5]
  growth: 9.34% (active)
[6]
  growth: -70.3% (active)
[7]
  growth: -80.7% (active)
[8]
  growth: 8.41% (active)

## O=C1c2ccccc2C(=O)c2c1ccc1c(=O)n(-c3ccccc3C(F)(F)F)nnc21
[1]
  growth: 15.8%
[2]
  growth: 52.8%
[3]
  growth: -89.5% (active)
[4]
  growth: 11.4%
[5]
  growth: -51.7% (active)
[6]
  growth: -5.21% (active)
[7]
  growth: 28.9%
[8]
  growth: 27.2%

## Cc1cc(SC#N)cc(C(C)(C)C)c1O
[1]
  growth: 80%
[2]
  growth: 87.3%
[3]
  growth: 107%
[4]
  growth: 120%
[5]
  growth: 97.4%
[6]
  growth: 70.9%
[7]
  growth: 109%
[8]
  growth: 105%

## COc1ccc(/C(C#N)=C/c2cccc(OC)c2OC)cc1
[1]
  growth: 80.7%
[2]
  growth: 78.1%
[3]
  growth: 9.46% (active)
[4]
  growth: 65.2%
[5]
  growth: 66%
[6]
  growth: 89.7%
[7]
  growth: 78.4%
[8]
  growth: 56.7%

## CCOC(=O)c1sc2ncnc(Nc3ccc4c(cnn4C(=O)Nc4ccc(C)c(Cl)c4)c3)c2c1C
[1]
  growth: 101%
[2]
  growth: 102%
[3]
  growth: 100%
[4]
  growth: 102%
[5]
  growth: 87.8%
[6]
  growth: 88.9%
[7]
  growth: 94.1%
[8]
  growth: 95.4%

## O=C(CNc1nnc(-c2cccnc2SCc2ccccc2)s1)Nc1nc(Cl)cc(Cl)n1
[1]
  growth: 79.3%
[2]
  growth: 100%
[3]
  growth: 114%
[4]
  growth: 117%
[5]
  growth: 89.1%
[6]
  growth: 106%
[7]
  growth: 122%
[8]
  growth: 97.9%

## COc1cc2c3c(n(C4CCNCC4)c(=O)c2cc1OC)-c1cc2c(cc1C3=O)OCO2
[1]
  growth: -51.1% (active)
[2]
  growth: -58% (active)
[3]
  growth: -44.1% (active)
[4]
  growth: -73.2% (active)
[5]
  growth: -53.8% (active)
[6]
  growth: -60.7% (active)
[7]
  growth: -95% (active)
[8]
  growth: -79.6% (active)

## O=C1NC(=O)c2c(CCCSc3nc4ccccc4c(=O)n3CCc3ccccc3)cccc21
[1]
  growth: 79.1%
[2]
  growth: 92.6%
[3]
  growth: 85.6%
[4]
  growth: 98.8%
[5]
  growth: 83.5%
[6]
  growth: 80%
[7]
  growth: 91.9%
[8]
  growth: 100%

## COc1cc(C)ccc1Oc1nc(Nc2ccc(N3CCOCC3)cc2)ncc1NC(=O)Nc1cc(C(F)(F)F)cc(C(F)(F)F)c1
[1]
  growth: 81.9%
[2]
  growth: 78.3%
[3]
  growth: 81.5%
[4]
  growth: 82.6%
[5]
  growth: 69.3%
[6]
  growth: 22.6%
[7]
  growth: 101%
[8]
  growth: 63.5%

## Cc1ccc(NC(=S)NNC(=S)Nc2ccc(C)cc2)cc1
[1]
  growth: 46.8%
[2]
  growth: 71.7%
[3]
  growth: -1.34% (active)
[4]
  growth: 44.3%
[5]
  growth: 29.3%
[6]
  growth: 34.5%
[7]
  growth: 68.9%
[8]
  growth: 60.5%

## Cc1ccc(C(=O)/C=C/c2ccccc2)s1
[1]
  growth: 141%
[2]
  growth: 99%
[3]
  growth: 98.5%
[4]
  growth: 100%
[5]
  growth: 40%
[6]
  growth: 60.4%
[7]
  growth: 101%
[8]
  growth: 92.8%

## COc1ccc(-c2cc(-c3ccccc3)nc(SCCCC(=O)NO)n2)cc1
[1]
  growth: -1.07% (active)
[2]
  growth: 19.6%
[3]
  growth: -3.03% (active)
[4]
  growth: 2.34% (active)
[5]
  growth: -5.14% (active)
[6]
  growth: 3.36% (active)
[7]
  growth: -16.6% (active)
[8]
  growth: 17.3%

## CSc1ccc(-c2cc(-c3ccc(NC(=O)CCCN4CCCC4)cc3)nc(-c3ccc(NC(=O)CCCN4CCCC4)cc3)c2)cc1
[1]
  growth: 102%
[2]
  growth: 77.6%
[3]
  growth: 79.7%
[4]
  growth: 67.6%
[5]
  growth: -86.4% (active)
[6]
  growth: 80.4%
[7]
  growth: 86.3%
[8]
  growth: 24.6%

## CCOC(=O)CSc1nc(-c2cc(OC)ccc2OC)cc(-c2ccc(OC)cc2)c1C#N
[1]
  growth: 65.6%
[2]
  growth: 86%
[3]
  growth: 86.6%
[4]
  growth: 92.1%
[5]
  growth: 71.7%
[6]
  growth: 67.3%
[7]
  growth: 85.5%
[8]
  growth: 71.3%

## NC(CSC(c1ccccc1)(c1ccccc1)c1cccc2ccccc12)C(=O)O (stereo not given)
[1]
  growth: 103%
[2]
  growth: 91.7%
[3]
  growth: 90.9%
[4]
  growth: 97.8%
[5]
  growth: 105%
[6]
  growth: 85.7%
[7]
  growth: 103%
[8]
  growth: 91.9%

## Cc1ccc2nc(Cl)c(-c3nc4ccccc4o3)cc2c1
[1]
  growth: 83.9%
[2]
  growth: 88.5%
[3]
  growth: 99.8%
[4]
  growth: 103%
[5]
  growth: 92.4%
[6]
  growth: 97.3%
[7]
  growth: 87.8%
[8]
  growth: 89.5%

## COc1ccc(C(=O)N2C=Cc3ccccc3C2C#N)cc1 (stereo not given)
[1]
  growth: 90.8%
[2]
  growth: 103%
[3]
  growth: 72.3%
[4]
  growth: 99%
[5]
  growth: 96.4%
[6]
  growth: 115%
[7]
  growth: 103%
[8]
  growth: 89.6%

## O=C(N/N=C/c1ccc(Cl)cc1)c1ccc(Cc2n[nH]c(=O)c3cccnc23)cc1
[1]
  growth: 99.4%
[2]
  growth: 100%
[3]
  growth: 95.5%
[4]
  growth: 113%
[5]
  growth: 95.8%
[6]
  growth: 94.5%
[7]
  growth: 89.8%
[8]
  growth: 108%

## CCc1cc(Cl)c(OC)c(C(=O)NCC2CCCN2CC)c1O (stereo not given)
[1]
  growth: 80.9%
[2]
  growth: 89.2%
[3]
  growth: 92.7%
[4]
  growth: 91.7%
[5]
  growth: 95.8%
[6]
  growth: 88.5%
[7]
  growth: 96.4%
[8]
  growth: 101%

## CNC(=O)c1cn2c3c(c(N4CCN(C)CC4)c(F)cc3c1=O)OC[C@@H]2C
[1]
  growth: 98.9%
[2]
  growth: 104%
[3]
  growth: 104%
[4]
  growth: 99.9%
[5]
  growth: 95.8%
[6]
  growth: 104%
[7]
  growth: 108%
[8]
  growth: 100%

## Cc1cccc(N=Cc2ccccc2O)c1C
[1]
  growth: 106%
[2]
  growth: 90%
[3]
  growth: 102%
[4]
  growth: 112%
[5]
  growth: 98.8%
[6]
  growth: 106%
[7]
  growth: 104%
[8]
  growth: 114%

## CC(C)(C)OC(=O)N1CCc2c(sc3ncnc(N/N=C/c4ccccc4Br)c23)C1
[1]
  growth: 41.5%
[2]
  growth: 92.3%
[3]
  growth: 77.9%
[4]
  growth: 55%
[5]
  growth: -12% (active)
[6]
  growth: 41.6%
[7]
  growth: 92.3%
[8]
  growth: 92.1%

## COc1ccc(C2=Cn3c(CCC(=O)c4nc5ccccc5[nH]4)nnc3SC2)cc1
[1]
  growth: 81%
[2]
  growth: 104%
[3]
  growth: 90.3%
[4]
  growth: 129%
[5]
  growth: 84.6%
[6]
  growth: 71.4%
[7]
  growth: 127%
[8]
  growth: 98.6%

## COc1cccc(C2C(C#N)=C(N)Oc3cc(N)ccc32)c1 (stereo not given)
[1]
  growth: 10.4%
[2]
  growth: 47.3%
[3]
  growth: -30.5% (active)
[4]
  growth: 18.7%
[5]
  growth: 12.1%
[6]
  growth: 23.2%
[7]
  growth: 39.1%
[8]
  growth: 24.6%

## NS(=O)(=O)Oc1ccc(NC(=O)C2CCCCCC2)cc1
[1]
  growth: 90.7%
[2]
  growth: 104%
[3]
  growth: 106%
[4]
  growth: 106%
[5]
  growth: 97.7%
[6]
  growth: 105%
[7]
  growth: 101%
[8]
  growth: 101%

## Cc1cc(C(C#N)c2ccc(Cl)cc2)c(Cl)cc1NC(=O)c1cc(I)cc(I)c1O (stereo not given)
[1]
  growth: 66.4%
[2]
  growth: 36.8%
[3]
  growth: 55.7%
[4]
  growth: 43.3%
[5]
  growth: 43.2%
[6]
  growth: 7.35% (active)
[7]
  growth: 17.4%
[8]
  growth: 34%

## CN1C(=O)C2(Nc3cc(Cl)ccc3S2)c2cc(Cl)ccc21 (stereo not given)
[1]
  growth: 71.6%
[2]
  growth: 80.1%
[3]
  growth: 98.4%
[4]
  growth: 94%
[5]
  growth: 75.4%
[6]
  growth: 82.9%
[7]
  growth: 93.5%
[8]
  growth: 99%

## CCC(CC)n1c(C)cc(=O)n1C(CC)CC
[1]
  growth: 105%
[2]
  growth: 122%
[3]
  growth: 102%
[4]
  growth: 105%
[5]
  growth: 105%
[6]
  growth: 105%
[7]
  growth: 105%
[8]
  growth: 115%

## CC(C)Cc1ccc([C@H](C)C(=O)O)cc1
[1]
  growth: 102%
[2]
  growth: 107%
[3]
  growth: 103%
[4]
  growth: 110%
[5]
  growth: 94.8%
[6]
  growth: 103%
[7]
  growth: 108%
[8]
  growth: 108%

Reference: PubChem BioAssay (NCI)
